Assay results from ChEMBL document CHEMBL1157539, “Thousands of chemical starting points for antimalarial lead identification” (Nature, 2010).

System: Plasmodium falciparum
Test: GSK_TCMDC: Inhibition of Plasmodium falciparum 3D7 in whole red blood cells, using parasite LDH activity as an index of growth. Test compounds present at 2uM
Format: functional

Q: Which Inhibition does the source give for `COc1cc2ccccc2c(OC)c1CNCCCCCCNCc1c(OC)cc2ccccc2c1OC.CS(=O)(=O)O` here?
A: The Inhibition was 93%.

Q: For `O=C(Nc1ccc(-c2cccc(-c3nc4ccccc4[nH]3)c2)cc1)c1cnn2cccnc12`, which Inhibition is on record?
A: The Inhibition was 99%.

Q: Which Inhibition does the source give for `COc1ccc(CNc2nc(NCCc3ccccc3)c3cc(OC)c(OC)cc3n2)cc1OC` here?
A: Its Inhibition is 100%.

Q: How did the Inhibition turn out when `COc1ccc(CCN2CCC(Nc3nc4ccccc4n3CCc3ccc(OC)cc3)CC2)cc1.Cl` was run?
A: The Inhibition was 100%.

Q: With `COc1cccc2c(N/N=C/c3cccc([N+](=O)[O-])c3)ccnc12` as the compound, how does the Inhibition read?
A: The Inhibition was 100%.

Q: `Nc1ncnc2nc(-c3ccc(F)cc3)cc(-c3ccc(NC(=O)c4ccccc4)cc3)c12` was tested. Which Inhibition did it give?
A: Its Inhibition is 100%.

Q: Which Inhibition does the source give for `Cc1ccc(Cn2c(N3CCC(C(=O)NCc4ccccn4)CC3)nc3ccccc32)cc1` here?
A: The Inhibition was 100%.

Q: How did the Inhibition turn out when `O=C(Nc1cccc(-c2cccc(F)c2)c1)C1CCN(Cc2ccc(O)cc2)CC1` was run?
A: Its Inhibition is 87%.

Q: For `Cn1ncc2ccc(Nc3nccc(-c4ccc5c(c4)c(N)nn5C)n3)cc21`, which Inhibition is on record?
A: The Inhibition was 99%.

Q: With `O=C(Nc1cccc(-c2cccc(-c3nc4cc(C(F)(F)F)ccc4[nH]3)c2)c1)Nc1ccc(F)c(F)c1F` as the compound, how does the Inhibition read?
A: Its Inhibition is 99%.

Q: For `O=C(Nc1ccc(Oc2ccc(OC(F)(F)F)cc2)cc1)c1ccco1`, which Inhibition is on record?
A: The Inhibition was 90%.

Q: For `CC(C)NC(=O)c1cccc(-c2ccc(OCCN3CCCC3c3cc4ccccc4[nH]3)cc2)c1` (centres undefined), which Inhibition is on record?
A: The Inhibition was 100%.

Q: For `Cc1nc2nc(N)nc(N)c2c(C)c1Cc1ccccc1Br.Cl`, which Inhibition is on record?
A: The Inhibition was 92%.

Q: For `O=C(N[C@@H](CC1CCCCC1)C(=O)NCCN1CCCCC1)c1ccc(O)c(-c2cccc(C(F)(F)F)c2)c1`, which Inhibition is on record?
A: The Inhibition was 99%.

Q: Which Inhibition does the source give for `O=C(Nc1cccc(CN2CCCN(Cc3ncc[nH]3)CC2)c1)c1ccc(Cl)c(Cl)c1.O=C(O)C(F)(F)F` here?
A: Its Inhibition is 100%.

Q: Which Inhibition does the source give for `Cn1c(N)c(C(=O)CSc2ncc(-c3ccc(F)cc3)n2Cc2ccccc2)c(=O)n(C)c1=O` here?
A: Its Inhibition is 88%.

Q: `CN(C)CC(=O)Nc1ccc(Nc2nccc(NCC(O)c3ccccc3)n2)cc1` (centres undefined) was tested. Which Inhibition did it give?
A: The Inhibition was 95%.

Q: With `Cl.N#CCc1ccc(Nc2nccc(Nc3ccc(Oc4ccccc4)cc3)n2)cc1` as the compound, how does the Inhibition read?
A: Its Inhibition is 98%.

Q: `OCc1c(Cl)cc(Cl)cc1CNCCCNc1nc2ccccc2[nH]1` was tested. Which Inhibition did it give?
A: The Inhibition was 100%.

Q: `O=C(NC1CCCCN(Cc2ccc3c(c2)OCCO3)C1)c1cc(-c2ccccc2F)cs1.O=C(O)C(F)(F)F` (centres undefined) was tested. Which Inhibition did it give?
A: The Inhibition was 92%.

Q: For `COc1ccc(NC(=O)CSc2nc(-c3ccccc3Cl)ns2)cc1`, which Inhibition is on record?
A: The Inhibition was 96%.

Q: Which Inhibition does the source give for `COc1ccc2nc(-c3ccccc3)cc(NCCN(C)C)c2c1` here?
A: Its Inhibition is 100%.

Q: With `CCc1ccc(S(=O)(=O)Nc2cccc(CCN3CCC(N4CCCCC4)CC3)c2)cc1` as the compound, how does the Inhibition read?
A: The Inhibition was 100%.

Q: `CC(C)CSc1cc(C(=O)Nc2cc(Cl)ccc2O)ccn1` was tested. Which Inhibition did it give?
A: The Inhibition was 100%.

Q: How did the Inhibition turn out when `CN1CCN(CCCN(Cc2cccc(-c3ccc(CNC4CCCC4)cc3)c2)C(=O)CCC2CCCC2)CC1.O=C(O)C(F)(F)F` was run?
A: The Inhibition was 97%.

Q: For `O=C(Nc1cccnc1)c1cc(-c2cc(Cl)ccc2O)n[nH]1`, which Inhibition is on record?
A: The Inhibition was 98%.

Q: `c1cc(Cc2ccc(Nc3c4ccccc4nc4ccccc34)cc2)cc(Nc2c3ccccc3nc3ccccc23)c1` was tested. Which Inhibition did it give?
A: Its Inhibition is 100%.

Q: For `N#Cc1cnc(Nc2ccc(Oc3ccccc3)cc2)nc1Nc1cccc(S(N)(=O)=O)c1`, which Inhibition is on record?
A: Its Inhibition is 96%.

Q: Which Inhibition does the source give for `O=C(O)C(F)(F)F.O=C(c1ccccc1)N(Cc1ccccc1-c1ccc(CNCCc2ccccc2)cc1)C1CCN(Cc2ccccc2)CC1` here?
A: Its Inhibition is 95%.

Q: Which Inhibition does the source give for `Cc1cc(OCCCN2CCCCC2)ccc1NC(=O)COc1ccc(Cl)cc1C(=O)c1cc(Cl)cc(C#N)c1` here?
A: Its Inhibition is 93%.

Q: With `CC(C)NCc1ccc(-c2ccc(-c3nc4cc(C(F)(F)F)ccc4[nH]3)s2)cc1.O=C(O)C(F)(F)F` as the compound, how does the Inhibition read?
A: The Inhibition was 100%.

Q: `CNCCNCc1ccc(-c2ccc(-c3nc4cccc(C)c4[nH]3)cc2)cc1.O=C(O)C(F)(F)F` was tested. Which Inhibition did it give?
A: Its Inhibition is 96%.

Q: How did the Inhibition turn out when `O=C(Cn1cnc2c(nnn2Cc2ccccc2F)c1=O)Nc1ccc2c(c1)OCCO2` was run?
A: Its Inhibition is 86%.

Q: How did the Inhibition turn out when `O=C(Nc1cncc(NC(=O)c2ccc(Cl)c(Cl)c2)c1)c1ccc(Cl)c(Cl)c1` was run?
A: Its Inhibition is 100%.

Q: For `O=C(N[C@@H](Cc1ccccc1)C(=O)NC1CCCCC1)c1ccc(O)c(-c2ccc(Cl)c(Cl)c2)c1`, which Inhibition is on record?
A: Its Inhibition is 98%.

Q: For `CC(C)COc1ccc(Cl)cc1Cc1nc(-c2nc3ccc(N4CCN(C)CC4)nc3[nH]2)cs1.Cl`, which Inhibition is on record?
A: Its Inhibition is 99%.

Q: With `CN(C)CCOc1cc(O)c2c(c1)OC(C)(C)C=C2c1cccs1` as the compound, how does the Inhibition read?
A: Its Inhibition is 99%.

Q: `CO/N=C(\C)c1ccc2c(c1)CCN(CCC1CCC(NC(=O)/C=C/c3ccc(F)cc3)CC1)CC2.Cl` (centres undefined) was tested. Which Inhibition did it give?
A: The Inhibition was 95%.

Q: How did the Inhibition turn out when `CCOc1cc(CC)ccc1C1CCN(CCN2CCC(CNC(=O)c3ccc(-c4ccc(C#N)cc4)cc3)CC2)CC1` was run?
A: The Inhibition was 89%.
